The list is not random: actives were taken first. Their share in the collection is about 9.8%.
HTT cytoprotect = cytoprotection in Huntington HTT-Q103 PC12 cell model; PC12 HTT-Q103 induced, cytoprotection, ATP luminescence, 40 h; Potency, µM (highest dose often 56.4 µM), without a hit: cytoprotection (ATP increase), actives largely listed as activators; hit rate 0.14% among 230,000; active means well fitted curve in the direction sought with a large enough effect; inconclusive means small, poorly fitted or top-dose-only effect, or another doubt; inactive means no such curve, though single readings can be large; an effect the other way counts as inactive or inconclusive; further: potency means the concentration at half of the fitted maximal effect; % of control where 0% means no effect; nearly all actives have a fitted effect of over 45% in size
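Huntington model: PC12 line, ecdysone-inducible HTTQ103 exon1–GFP, tebufenozide 100 nM. Test articles in a dose series. Endpoint luminescence from cellular ATP.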
HttQ103 aggreg = reduces HttQ103-GFP aggregates in PC12 cells; PC12 HttQ103-GFP aggregates, Acumen cytometry, 40 h; Potency, µM (highest dose often 46.1 µM), without a hit: top-dose activity change, negative = inhibition, hits mostly inhibitors; hit rate 1.1% among 220,000; active means well fitted curve in the direction sought with a large enough effect; inconclusive means small, poorly fitted or top-dose-only effect, or another doubt; inactive means no such curve, though single readings can be large; an effect the other way counts as inactive or inconclusive; further: potency means the concentration at half of the fitted maximal effect; on the % scale 0 is the no-effect control and ±100 the full control effect; nearly all actives have a fitted effect of over 60% in size
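PC12/HTTQ103-GFP, ecdysone-inducible; teb 100 nM; cpd qHTS titration; GFP aggregates read on laser cytometer, Ex 488/Em 500-530 nm.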
HPGD block = HPGD (human) dehydrogenase inhibition; purified HPGD, NADH fluorescence kinetic, PGE2 substrate; P15428; hit rate 4.3% among 150,000; Potency, µM, inactives show at the top dose activity change, negative = inhibition, actives largely listed as inhibitors; further: potency means the concentration at half of the fitted maximal effect; on the % scale 0 is the no-effect control and ±100 the full control effect
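NADH formation kinetics: reaction with 30 uM PGE2 and 1 mM NAD+ (final), 20 nM enzyme, Tris-HCl pH 8 with Tween 20, after 15 min compound preincubation at room temperature. Fluorescence change, last versus first of five reads.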
JMJD2E inh = inhibitors of human JMJD2E histone demethylase | B2RXH2 | JMJD2E catalytic domain, FDH-coupled NADH fluorescence (FDH is formaldehyde dehydrogenase) | Potency, µM (highest dose often 57.1 µM), inactives show top-dose activity change, negative = inhibition, most hits filed as inhibitors | hit rate 1.6% among 230,000 | AID 2147;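 further: potency means the concentration at half of the fitted maximal effect; 0% = wells with enzyme and -100% = buffer wells without enzyme; nearly all actives have a fitted effect of over 50% in size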
ALDH1A1 block = ALDH1A1 (human) enzyme inhibition; P00352; Purified ALDH1A1, NADH fluorescence, propionaldehyde substrate; Potency, µM (top dose mostly 75.3 µM), for the others: at the highest dose activity, negative = inhibition, hits mostly inhibitors; hit rate 7.3% among 220,000; AID 1030;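 further: potency means the concentration at half of the fitted maximal effect; plate controls were no enzyme wells and a reference inhibitor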
CBFb-RUNX1 inh = inhibitors of human CBF-beta and RUNX1 interaction; AlphaScreen CBFb-His/RUNX1-biotin binding, biochemical; Potency, µM (series often up to 59.8 µM), without a hit: at the top dose activity, negative = inhibition, most hits filed as inhibitors; 230,000 tested, under 10 active; AID 1477; active means well fitted curve in the direction sought with a large enough effect; inconclusive means small, poorly fitted or top-dose-only effect, or another doubt; inactive means no such curve, though single readings can be large; an effect the other way counts as inactive or inconclusive; further: % of control where 0% means no effect
Target sequence (Q01196 whole entry, looked up): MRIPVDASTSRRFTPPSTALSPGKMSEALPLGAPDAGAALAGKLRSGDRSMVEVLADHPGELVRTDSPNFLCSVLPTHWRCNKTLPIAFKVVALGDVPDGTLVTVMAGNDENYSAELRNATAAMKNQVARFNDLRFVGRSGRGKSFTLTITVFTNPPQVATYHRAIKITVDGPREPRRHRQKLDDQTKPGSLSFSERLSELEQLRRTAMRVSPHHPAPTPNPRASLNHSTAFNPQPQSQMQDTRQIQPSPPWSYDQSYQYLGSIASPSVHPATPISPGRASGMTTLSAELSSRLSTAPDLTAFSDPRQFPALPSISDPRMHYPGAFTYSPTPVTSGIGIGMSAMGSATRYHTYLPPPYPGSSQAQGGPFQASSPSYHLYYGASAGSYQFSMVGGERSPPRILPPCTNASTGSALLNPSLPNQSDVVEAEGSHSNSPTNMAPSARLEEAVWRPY
Target sequence (Q13951 whole entry, looked up): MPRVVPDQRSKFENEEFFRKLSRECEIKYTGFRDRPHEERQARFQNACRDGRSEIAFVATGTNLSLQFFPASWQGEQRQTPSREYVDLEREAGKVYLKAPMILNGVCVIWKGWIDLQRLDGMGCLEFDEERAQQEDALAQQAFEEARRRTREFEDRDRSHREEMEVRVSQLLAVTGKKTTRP
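AlphaScreen proximity signal reports loss of binding between His-tagged CBF-beta and biotin-labelled RUNX1, each at 30 nM. Proteins are pre-associated for 20 minutes, compounds added for 15 minutes, then beads for 90 minutes, all at ambient temperature.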
* hit, by the source's call; ? = inconclusive; / = no result given; [ ] = dose if it differs, or a comment. Unless noted, the call rests on the fitted dose curve; in most records, active means well fitted inhibition curve with a large enough effect (not every such curve was filed as active); inconclusive means small, poorly fitted or top-dose-only effect, or another doubt; inactive means no such curve, though single readings can be large or run the other way.

SMILES | HTT cytoprotect | HttQ103 aggreg | HPGD block | JMJD2E inh | ALDH1A1 block | CBFb-RUNX1 inh
O=C(Nc1ccccc1)c1cc([N+](=O)[O-])ccc1N1CCNCC1 | -4%[1.9 µM] | 0%[9.22 µM] | / | -6% | 4% | 3%
O=C1NC(=O)N(CCC2=CCCCC2)C(=O)/C1=C\c1cccs1 | -9%[10 µM] | 30% | 0.32µM* | 1% | 1.3µM* | -1%
CN1CCC[C@@H]1c1cccnc1.O=C(O)c1ccccc1O.O=C([OH2+])c1ccccc1O.O=C([OH2+])c1ccccc1O.[Mn] | 6%[10 µM] | / | ? | / | ? | /
Nc1cc(Cl)c2nonc2c1[N+](=O)[O-] | -15%[10 µM] | 4.5µM* | ? | -16% | 20µM* | 2%
O=[N+]([O-])c1cccc2ccccc12 | 14% | / | -5% | / | ? | 11%[21.7 µM]
O=C(c1cc(C(=O)NCc2ccccc2)c(=O)n(Cc2ccccc2)c1)c1cc(Br)ccc1O | 3%[10 µM] | -1% | 10µM* | 8% | -14% | -22%
CN1[C@@H]2CC[C@H]1CC(O[C@@H](c1ccccc1)c1ccccc1N)C2 (some centres not stated) | 20%[1.9 µM] | / | / | / | / | /
C=C1[C@@H](O)C2C=CC[C@H](C)C(=O)[C@@](C)(O)C=C[C@@H](OC(C)=O)[C@@]23C(=O)N[C@H](Cc2ccccc2)[C@@H]3[C@@H]1C (some centres not stated) | -62% | / | -16% | -4% | -5% | -3%[21.7 µM]
CC(C)[C@H](NC(=O)[C@H](CCC(=O)O)NC(=O)[C@H](Cc1ccccc1)NC(=O)[C@@H](C)NC(=O)[C@@H](N)Cc1ccc(O)cc1)C(=O)N[C@H](C(=O)NCC(N)=O)C(C)C | / | / | / | / | / | 3%
Cc1ccccc1N1C(=O)NC(=O)/C(=C\c2ccc3c(c2)CCCN3Cc2ccccc2)C1=O | -9%[10 µM] | -21% | 1.8µM* | -4% | ? | 7%
COc1ccc(C2SCC(=O)Nc3c2c(C)nn3-c2ccccc2)cc1 (configuration not stated) | -21% | -13% | 13µM* | 6% | -4% | -2%
Cc1ccc2c(c1)CC1(CN2C)C(=O)NC(=O)N(c2cc(C)ccc2C)C1=O (configuration not stated) | -7% | -25% | -16% | -3% | 1.8µM* | -3%
Nc1ncnc2c1ncn2[C@@H]1O[C@H](COP(=O)(O)OP(=O)(O)OP(=O)(O)O)[C@H]2OC3(O[C@H]21)C([N+](=O)[O-])=CC(=[N+]([O-])[O-])C=C3[N+](=O)[O-] (some centres not stated) | -20% | / | ? | / | ? | -9%
Cn1cccc1/C=C1\C(=O)NC(=O)N(CCC2=CCCCC2)C1=O | 1%[10 µM] | 9% | -13% | 2% | ? | ?
Cc1ccc(C(c2nnnn2Cc2ccccc2)N2CC=C(c3ccc(F)cc3)CC2)cc1 (configuration not stated) | -26% | 1% | -15% | -5% | 7.9µM* | 0%
O=[N+]([O-])c1cccc(O)c1 | 25% | / | -10% | / | ? | 2%[21.7 µM]
O=C(C/C=N\OCc1c(Cl)cccc1Cl)Oc1ccc(Cl)cc1Cl | -9% | 11%[9.22 µM] | -15% | -1% | ? | -7%
O=c1[nH]c(=S)[nH]c(O)c1N=Nc1ccc(S(=O)(=O)N2CCc3ccccc32)cc1 | -41% | ? | / | -6% | 6.3µM* | -2%
COc1ccccc1CCNCc1cc2c(cc1[N+](=O)[O-])OCO2 | 9% | -9% | -4% | -29% | ? | -1%
Nc1nc(N)c(Cn2ccnc2)c(=O)[nH]1 | 1%[10 µM] | / | 3% | / | 0%[13.5 µM] | /
C=C(C=O)CC1CC(O)[C@]2(C)OC3CC4OC5C[C@]6(C)O[C@]7(C)CCC8OC9C[C@]%10(C)OC%11C(C)=CC(=O)OC%11CC%10OC9C[C@@H](C)C8OC7CC6O[C@]5(C)CC5OC5C4OC3CC2O1 (some centres not stated) | -54%[10 µM] | 4%[9.22 µM] | / | 0% | 4.5µM* | 3%
O=C(c1ccccc1)c1ccc(N=Nc2c(O)[nH]c(=O)[nH]c2=O)cc1 | -44% | ? | / | 0% | ? | /
COc1ccc(N2C(=O)/C(=C/C=C/c3ccccc3[N+](=O)[O-])C(=O)NC2=S)cc1 | 29% | -8% | / | ? | 8.9µM* | -20%
CC(=O)OCC(=O)C1CCC2C3CC=C4CC(O)CC[C@@]4(C)C3CC[C@]12C (some centres not stated) | / | / | -12% | -6% | ? | 6%
C=C(CO)CC1CC(O)[C@]2(C)OC3CC4OC5C[C@]6(C)O[C@]7(C)CCC8OC9C[C@]%10(C)OC%11C(C)=CC(=O)OC%11CC%10OC9C[C@@H](C)C8OC7CC6O[C@]5(C)C/C=C\C4OC3CC2O1 (some centres not stated) | 33%[10 µM] | -9%[9.22 µM] | / | 2% | 1.4µM* | 6%
SMILES | HTT cytoprotect | HttQ103 aggreg | HPGD block | JMJD2E inh | ALDH1A1 block | CBFb-RUNX1 inh
CC[C@@]1(O)C(=O)OCc2c1cc1n(c2=O)Cc2cc3c(O)cccc3nc2-1 | -153% | / | / | / | ? | 11%
CCCCCCCCC(=O)NCc1ccc(O)c(OC)c1 | -28% | 7% | -5% | -2% | -3% | 20%
CNCCc1ccc(O)c(O)c1 | -61% | / | ? | 14µM* | ? | 1%
CCCc1[nH][nH]c(=O)c1C(c1ccc(Cl)cc1)C(C#N)C#N (configuration not stated) | 9%[1.9 µM] | -7% | 16µM* | 2% | ? | 1%
COc1cccc(C(=O)N2CCN(Cc3ccccn3)CC2)c1OC | 14% | -13% | -10% | 55% | 7.1µM* | 15%
CC(C)=CCCC(C)C1CC[C@@]2(C)C3=C(CC[C@@]12C)C1(C)CCC(O)C(C)(C)C1CC3 (some centres not stated) | / | / | -9% | -9% | 28µM* | /
O=c1c2ccccc2nc(SCC2CCCCO2)n1-c1ccccc1 (configuration not stated) | -49%[10 µM] | ? | -8% | 9% | 18µM* | -3%
N[C@@H](Cc1cc(O)c(O)cc1O)C(=O)O | -2%[1.9 µM] | / | / | / | / | /
COc1ccc(/C=C2/C(=O)N(Cc3ccco3)C(=O)N(C(C)C)C2=O)cc1 | 24%[10 µM] | 3% | 22µM* | ? | 4µM* | ?
C1=CC2C3C=CC(C3)C2C1 (configuration not stated) | -11% | / | -10% | / | 22µM* | -15%[21.7 µM]
COc1ccc(CNC(=O)/C=C\c2ccc3[nH]cc(CCN(C)C)c3c2)cc1 | -39%[1.9 µM] | / | -14% | ? | -2% | 3%[21.7 µM]
NCC(=O)c1ccccc1 | / | / | -7% | -23% | ? | /
O=C1NS(=O)c2cc([N+](=O)[O-])cc([N+](=O)[O-])c21 (configuration not stated) | -5% | -5% | / | ? | 22µM* | ?
C[Se]C[C@@H](N)C(=O)O | -14%[1.9 µM] | / | / | / | / | /
c1cnc(N2CCC3(CCNCC3)CC2)nc1 | -45% | / | -13% | / | -16% | /
Nn1c(Cc2cccc3ccccc23)n[nH]c1=S | -33% | 9% | / | -17% | 22µM* | ?
S=c1[nH]nc(-c2ccco2)n1/N=C/c1cccs1 | -14%[10 µM] | -20% | 28µM* | -12% | 25µM* | -13%
CCOC(=O)C1=C(NC(=S)NC(=O)c2ccccc2)c2ccccc2CC12CCCC2 | 24%[10 µM] | -12% | -12% | 1% | 22µM* | -18%
